A short description of experiment [1]: qHTS assay to identify small molecule agonists of the NFkB signaling pathway - cell viability counter screen (AID 1159515; calls by dose curve; further: series mostly up to about 61 µM; on the % scale 0 is the no-effect control and ±100 the full control effect; nearly all actives have a fitted effect of over 55% in size). Summed up: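 Parallel cytotoxicity counter screen in ME-180 cells carrying an NFkB-response-element beta-lactamase reporter, 2,000 cells/well. Compound exposure lasted 5 hr at 37 C, 5% CO2. Cell viability was quantified by CellTiter-Glo luminescence.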

Experiment [2] in a line: qHTS assay to identify small molecule agonists of the endoplasmic reticulum stress response signaling pathway - cell viability counter screen (AID 1159517; calls by dose curve;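 further: HeLa cells carrying an ER stress response element beta-lactamase reporter; series mostly up to about 61 µM; on the % scale 0 is the no-effect control and ±100 the full control effect; nearly all actives have a fitted effect of over 50% in size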). In short, it runs like this: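 ESRE-bla HeLa cells (1,500/well) were plated overnight at 37 C and exposed to compounds for 5 hr. After the 2 hr beta-lactamase substrate read, CellTiter-Glo went into the same wells, and luminescence was read after 30 min at room temperature.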

The target of experiment [3] is Nuclear receptor ROR-gamma (Homo sapiens) (UniProt P51449). Description: qHTS assay to identify small molecule antagonists of the retinoid-related orphan receptor gamma (ROR-gamma) signaling pathway (AID 1159521; further: top concentration of the series differs between compounds; on the % scale 0 is the no-effect control and ±100 the full control effect; nearly all actives have a fitted effect of over 50% in size). Summed up: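 Inducible-expression reporter assay: doxycycline (1 uM final) switched on RORγ in CHO cells bearing a ROR response element-luciferase construct, with test compounds present from 2 h beforehand. Decreased luminescence after 16 h defined antagonist activity.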

Experiment [4] in a line: qHTS assay to identify small molecule agonists of the AP-1 signaling pathway - cell viability counter screen (AID 1159525; calls by dose curve; further: nearly all actives have a fitted effect of over 55% in size). In short, it runs like this: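 Intracellular ATP by Cell Titer Glo luminescence (30 min, RT) in the same ME-180 AP-1-bla wells after the 5 h compound exposure at 37 °C. Normalised to tetra n-octyl ammonium bromide and DMSO controls.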
Experiment [5] in a line: qHTS assay to identify small molecule agonists of the AP-1 signaling pathway (AID 1159526; calls by dose curve; further: on the % scale 0 is the no-effect control and ±100 the full control effect).
Experiment [6] addresses Retinoic acid receptor RXR-alpha (Homo sapiens) (UniProt P19793). In words: qHTS assay to identify small molecule agonists of the RXR signaling pathway (AID 1159527; calls by dose curve; further: nearly all actives have a fitted effect of over 35% in size; further: potency means the concentration at half of the fitted maximal effect; on activation: on the % scale 0 is the no-effect control and ±100 the full control effect). Summed up:
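Compounds in DMSO were added to RXR-alpha-UAS-bla HEK 293T cells kept in 2% charcoal-stripped serum, and incubated 16 hr at 37 C with 5% CO2. Reporter signal came from a 2 hr B/G FRET substrate step.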

The nature of experiment [7]: qHTS assay to identify small molecule agonists of the RXR signaling pathway - cell viability counter screen (AID 1159529). Further: series mostly up to about 77 µM; on the % scale 0 is the no-effect control and ±100 the full control effect; nearly all actives have a fitted effect of over 50% in size. Summed up:
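Counter screen: CellTiter-Glo luminescence. Cells: RXR-alpha-UAS-bla HEK 293T. Medium: 2% charcoal-stripped FBS. Treatment: 16 h, 37 C. Reagent incubation: 30 min, RT.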

Experiment [8] in a line: qHTS assay to identify small molecule antagonists of the retinoid acid receptor (RAR) signaling pathway - cell viability counter screen (AID 1159551). Further: on the % scale 0 is the no-effect control and ±100 the full control effect; nearly all actives have a fitted effect of over 35% in size. Summed up:
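ATP-based viability, C3RL4 cells, 6 h at 37 C with 1 uM final retinol co-added after compound; luminescence read 30 min post CellTiter-Glo, RT.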

Experiment [9] in a line: qHTS assay to identify small molecule antagonists of the retinoic acid receptor (RAR) signaling pathway (AID 1159552; further: on the % scale 0 is the no-effect control and ±100 the full control effect; nearly all actives have a fitted effect of over 50% in size). In short, it runs like this: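 Antagonism of retinol-induced RARE reporter activity was measured in C3RL4 cells. Exposure to compounds and 1 uM final retinol lasted 6 hr at 37 C, with luminescence as endpoint.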
Experiment [10] is described as follows: qHTS assay to identify small molecule agonists of the retinoic acid receptor (RAR) signaling pathway (AID 1159553). Further: potency means the concentration at half of the fitted maximal effect. In short, it runs like this: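 Quantitative high-throughput format: the Tox21 10K library was tested on C3RL4 RARE-luciferase cells for 6 hr at 37 C and 5% CO2, with luminescence measured after a 30 min room-temperature reagent step.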
Experiment [11] can be described thus: qHTS assay to identify small molecule antagonists of the estrogen related receptor (ERR) signaling pathway from Tox21 library - cell viability counter screen (AID 1224834). Further: nearly all actives have a fitted effect of over 30% in size. Further: potency means the concentration at half of the fitted maximal effect. In short, it runs like this: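 Compounds in DMSO were pinned onto ERR cells that had been incubated for 6 h, and the plates were held at 37 C for 17.5 h. CellTiter-Fluor reagent was then added and fluorescence was measured after 30 min.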

Experiment [12] can be described thus: qHTS assay to identify small molecule antagonists of the retinoid-related orphan receptor gamma (ROR-gamma) signaling pathway - cell viability counter screen (AID 1159520). In short, it runs like this: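 Cytotoxicity was read from cellular ATP (CellTiter-Glo luminescence) after 16 hr at 37 C with 1 uM doxycycline induction. The inducer was added 2 hr after compound transfer to Tet-on ROR gamma CHO cells.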

A short description of experiment [13]: qHTS assay to identify small molecule antagonists of the vitamin D receptor (VDR) signaling pathway - cell viability counter screen (AID 743225). Summed up:
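Same-well multiplex: following 16 h treatment of HEK 293T cells carrying a UAS-driven beta-lactamase reporter with compound and agonist (3 nM final), and a 2 h FRET substrate step, CellTiter-Glo was added and luminescence read after 30 min.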

Experiment [14] in a line: qHTS assay to identify small molecule antagonists of the estrogen related receptor (ERR) signaling pathway - cell viability counter screen (AID 1224818). Further: series mostly up to about 46 µM; on the % scale 0 is the no-effect control and ±100 the full control effect. Summed up: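 Quantitative high-throughput viability counter screen in ERR cells. Compounds (DMSO) incubated 17.5 h at 37 C; read-out was CellTiter-Fluor fluorescence.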
The nature of experiment [15]: qHTS assay to identify small molecule antagonists of the estrogen related receptor signaling pathway with the pleiotropic PPARgamma coactivator (PGC) cell viability counter screen (AID 1224822; further: series mostly up to about 46 µM; on the % scale 0 is the no-effect control and ±100 the full control effect). Summed up: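 Cytotoxicity in the PGC/ERR cell line is assessed with CellTiter-Fluor, read as fluorescence intensity 30 min after reagent addition, following 17.5 h compound treatment at 37 C.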

Records with an inconclusive call do not appear. Values without a mark were called inactive. Activity calls are given as the source filed them. Unless noted, the call rests on the fitted dose curve; in most records, active means well fitted curve in the direction sought with a large enough effect in the repeat runs; inconclusive means weak or mixed curves; inactive means no such curve, though single readings can be large; an effect the other way counts as inactive or inconclusive.

Chain of Retinoic acid receptor RXR-alpha (Homo sapiens) (P19793 whole entry, looked up): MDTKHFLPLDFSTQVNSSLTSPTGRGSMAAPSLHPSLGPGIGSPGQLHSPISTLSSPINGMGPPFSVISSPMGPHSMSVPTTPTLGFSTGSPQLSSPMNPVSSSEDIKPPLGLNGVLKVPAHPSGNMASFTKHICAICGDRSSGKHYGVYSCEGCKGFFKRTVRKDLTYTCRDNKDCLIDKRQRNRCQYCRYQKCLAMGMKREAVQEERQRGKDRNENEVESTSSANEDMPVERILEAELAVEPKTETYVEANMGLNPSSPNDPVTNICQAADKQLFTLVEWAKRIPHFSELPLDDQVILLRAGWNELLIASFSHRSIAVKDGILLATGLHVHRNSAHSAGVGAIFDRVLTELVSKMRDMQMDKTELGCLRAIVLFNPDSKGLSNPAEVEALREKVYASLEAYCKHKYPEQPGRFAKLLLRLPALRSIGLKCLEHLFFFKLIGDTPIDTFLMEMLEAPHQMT

`CN1CCN(c2cc3c(nn2)Oc2ccccc2N3C)CC1`: the molecule was classed as inactive in experiment [1] and in [2]. In addition, the activity change, negative = inhibition in experiment [3] was 55.1% [at 19 µM]. Moreover, the viability change, negative = cytotoxic in experiment [4] was 4.25% [at 15.8 µM]; in experiment [11], 4.08% [at 19 µM]. Besides, the activation in experiment [5] is 0.803% [at 15.8 µM]; in experiment [6] it was 10.7% [at 15.8 µM]. Also, the activity change, negative = cytotoxicity in experiment [7] was 1.18% [at 15.8 µM]; in [8], 0.0499% [at 19 µM]. Also, in [9], the activity, negative = inhibition is 162% [at 19 µM]. The Potency in experiment [10] was 5.8 µM (active).

Consider `CCCCCCCCCC[N+](C)(C)[O-]`, for which the result in experiment [1], in experiment [2], in experiment [12], in experiment [4] and in experiment [5] was inactive. For the same molecule, the Potency result in experiment [3], in experiment [6], in [7] and in experiment [11] was “inactive” throughout.

For `CCCCc1ccc2c(n1)[C@@H](c1ccc(OC)cc1C[C@H](C)C(=O)O)[C@H](C(=O)O)[C@H]2c1ccc2c(c1)OCO2`, the molecule was called inactive in experiment [13], in [1], in experiment [2], in [12], in experiment [4] and in experiment [5]. Besides, the result in experiment [8] was inactive. The Potency entry in [3], in [6], in experiment [7] and in [11] was “inactive” throughout.

`Cc1ncc([C@@H](CCCCCCc2ccc3c(n2)NCCC3)CC(=O)O)cn1`: the outcome in [13], in experiment [1], in experiment [2], in [12], in [4] and in experiment [5] was inactive. Also, the molecule was classed as inactive in experiment [8]. For the same molecule, the Potency entry in [3], in experiment [6] and in experiment [7] was “inactive” throughout. Further, the Potency in experiment [11] is 0.109 µM (active).

On to `CC1=NN(c2cc(S(=O)(=O)O)ccc2Cl)C(=O)C1N=Nc1ccccc1` (configuration not stated), for which the molecule was classed as inactive in experiment [13], in experiment [1], in experiment [2], in experiment [4], in [5] and in experiment [8]. Further, the Potency entry in experiment [3], in experiment [6], in [7] and in [9] was “inactive” each time. The Potency in experiment [10] is 68.6 µM (active).

For `CC(=O)O[C@@]12CO[C@@H]1C[C@H](O)[C@@]1(C)C(=O)[C@H](O)C3=C(C)[C@@H](OC(=O)[C@H](O)[C@@H](NC(=O)OC(C)(C)C)c4ccccc4)C[C@@](O)([C@@H](OC(=O)c4ccccc4)[C@H]21)C3(C)C`, the molecule was classed as inactive in [13], in experiment [1], in experiment [2], in experiment [12], in experiment [4] and in experiment [5]. Further, the molecule was classed as inactive in experiment [8]. The Potency result in experiment [3], in experiment [6] and in experiment [7] was “inactive” in each case. The Potency in [11] is 0.0668 µM (active).

Regarding `C1CCC2(CCCCO2)OC1`, the molecule was classed as inactive in experiment [1], in experiment [2], in [12], in experiment [4], in experiment [5] and in experiment [8]. Besides, the Potency result in [3], in experiment [7] and in [11] was “inactive” each time.

Turning to `O=C(O)Cc1csc(-c2ccc(Cl)cc2)n1`, the molecule was called inactive in experiment [13], in experiment [1], in experiment [2], in [12], in experiment [4] and in experiment [5]. Besides, the Potency entry in [3], in experiment [6], in experiment [7] and in [11] was “inactive” throughout.

With `NO`, the result in experiment [13], in experiment [1], in [2], in experiment [4], in [5] and in experiment [8] was inactive. Besides, the outcome in experiment [14] and in [15] was inactive. Further, the Potency result in experiment [3], in experiment [7], in experiment [10] and in experiment [11] was “inactive” throughout. Also, the Potency in experiment [6] is 44.5 µM (active).

With `C=CN1CCCCCC1=O`, the result in experiment [13], in experiment [1], in [2], in experiment [12], in [4] and in experiment [5] was inactive. Besides, in experiment [8], the call was inactive. For the same molecule, the Potency result in [3], in experiment [7] and in experiment [11] was “inactive” throughout.

For `O=C1c2ccccc2C(=O)c2cc(O)ccc21`, the call in experiment [13], in [1], in experiment [2], in experiment [12], in [4] and in experiment [5] was inactive. Also, the molecule was called inactive in [8]. Also, the Potency result in experiment [3], in experiment [7] and in experiment [9] was “inactive” each time. Besides, the Potency in [10] is 17.2 µM (active).

(Values after PubChem BioAssay (Tox21).)
